# Source: PubChem BioAssay (EPA / NIEHS)
# Records with an inconclusive call do not appear. Calls of active or inactive are those of the source. Rule for the calls, unless noted: active = hit-call score of the fitted dose curve at least 0.9, where 1 is the maximum; inactive = score below 0.9.
# How the values were obtained:
# [1] = BSK_3C_Proliferation: Cell Proliferation Assessment in the BioMAP Diversity Plus: 3C Assay (AID 2283006); settings: primary human endothelial cells (HUVEC);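 for AC50: potency may reflect either rise or fall in cell number versus DMSO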
# Procedure, shortened: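 Proliferation as total protein: sulforhodamine B (0.1%) stain of TCA-fixed subconfluent human umbilical vein endothelial cells, absorbance 560 nm, 48 h after dosing. Activity fitted in both directions against DMSO baseline.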
# [2] = BSK_CASM3C_SRB: Viability Assessment in the BioMAP Diversity Plus: CASM3C Assay (AID 2283050); settings: primary human coronary artery smooth muscle cells
# CD40, CD40 (gene 958) = test: BSK_LPS_CD40: BioMAP Diversity Plus: LPS Assay for CD40 Biomarker Activity (AID 2283076); settings: primary human HUVEC with PBMC; actives raise or lower the signal
# Procedure, shortened: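 CD40 signal, measured by ELISA, is fitted in both directions relative to DMSO vehicle. The system is an LPS-driven human vascular primary co-culture of endothelial cells and PBMC, sampled 24 h after compound addition.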
# [3] = target: Estrogen receptor (Homo sapiens) (UniProt P03372); test: ATG_ERa_TRANS: Attagene TRANS-FACTORIAL HepG2 Assay for human Estrogen Receptor alpha (ERa) (AID 2282970; active = hit-call score of the fitted dose curve at least 0.9, where 1 is the maximum); settings: HepG2 Attagene TRANS ERa GAL4 reporter, mRNA
# Estrogen receptor (Homo sapiens), sequence (P03372 whole entry, looked up, the tested form may be a part): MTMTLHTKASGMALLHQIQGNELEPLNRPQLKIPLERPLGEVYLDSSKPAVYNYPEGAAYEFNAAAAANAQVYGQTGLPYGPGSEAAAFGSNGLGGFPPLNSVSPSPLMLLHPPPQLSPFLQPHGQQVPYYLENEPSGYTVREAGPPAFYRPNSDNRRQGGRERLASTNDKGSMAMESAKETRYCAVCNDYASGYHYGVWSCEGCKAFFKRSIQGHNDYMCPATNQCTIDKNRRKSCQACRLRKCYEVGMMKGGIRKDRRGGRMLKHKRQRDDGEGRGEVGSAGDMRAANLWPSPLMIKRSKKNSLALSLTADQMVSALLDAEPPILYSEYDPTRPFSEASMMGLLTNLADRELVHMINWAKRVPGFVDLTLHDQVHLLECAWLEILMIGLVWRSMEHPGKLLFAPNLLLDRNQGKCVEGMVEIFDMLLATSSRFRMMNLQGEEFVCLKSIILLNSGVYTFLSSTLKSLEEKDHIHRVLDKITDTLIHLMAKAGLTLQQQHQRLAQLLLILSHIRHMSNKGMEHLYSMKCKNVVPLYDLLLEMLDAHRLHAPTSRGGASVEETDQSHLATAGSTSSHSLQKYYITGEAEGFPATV
# Procedure, shortened: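 Transfected HepG2 cells carrying GAL4-UAS-driven reporter units were dosed for 24 hours. Total RNA was reverse-transcribed, reporter sequences PCR-amplified, FAM-labelled, HpaI-digested and resolved by capillary electrophoresis. Increases over DMSO control defined activity.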
# [4] = BSK_3C_Vis: BioMAP Diversity Plus: 3C Assay for Morphology Visualization (AID 2283025); settings: primary human endothelial cells (HUVEC);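 note: fitted both ways so gain or loss versus DMSO counts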;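 for AC50: light microscopy image of cell morphology used as background control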
# Procedure, shortened: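 Light-microscopy visualization of HUVEC cultures at 24 h post-treatment, with DMSO as baseline for bidirectional fitting.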
# [5] = read-out: Transforming growth factor beta 1 (TGFb1), TGFB1 (gene 7040); test: BSK_BE3C_TGFb1: BioMAP Diversity Plus: BE3C Assay for Transforming growth factor beta 1 (TGFb1) Biomarker Activity (AID 2283036;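 note: TGF-b1 protein level measured by ELISA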); settings: primary human bronchial epithelial cells; actives raise or lower the signal
# Procedure, shortened: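 ELISA readout of TGF-b1 from human lung bronchial epithelial primary cells, taken 24 h post-treatment. Gain or loss of signal fitted relative to DMSO baseline, with parallel SRB staining for overt cytotoxicity.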
# [6] = read-out: Transforming growth factor beta 1 (TGFb1), TGFB1 (gene 7040); test: BSK_KF3CT_TGFb1: BioMAP Diversity Plus: KF3CT Assay for Transforming growth factor beta 1 (TGFb1) Biomarker Activity (AID 2283072); settings: primary human keratinocytes with fibroblasts; actives raise or lower the signal
# Procedure, shortened: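 ELISA quantifies TGF-b1 at 24 h post-dose in a primary human skin co-culture of keratinocytes and fibroblasts, with gain or loss judged against DMSO. Parallel SRB total-protein staining flags overt cytotoxicity.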
# [7] = BSK_BT_PBMCCytotoxicity: PBMC Cytotoxicity Assessment in the BioMAP Diversity Plus: BT Assay (AID 2284225); settings: primary human B cells with PBMC;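 note: PBMC viability measured by Alamar Blue dye reduction fluorescence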
# Procedure, shortened: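 Viability by Alamar Blue reduction (6 h, ex/em 546/580 nm) after 90 h culture of SEB/TSST-1-activated PBMC (20 ng/mL each) given compound 1 h before activation. DMSO served as baseline for curve fitting.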
# [8] = read-out: Secreted IgG (sIgG), gene 3500; test: BSK_BT_sIgG: BioMAP Diversity Plus: BT Assay for Secreted IgG (sIgG) Biomarker Activity (AID 2284226); settings: primary human B cells with PBMC
# Procedure, shortened: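 ELISA quantitation of secreted IgG from human B cells co-cultured with PBMC, sampled 24 h post-dosing. Values fitted relative to DMSO vehicle as baseline, positive fitting direction.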
# [9] = read-out: Interleukin 6 (IL6), IL6 (gene 3569); test: BSK_BT_xIL6: BioMAP Diversity Plus: BT Assay for Interleukin 6 (IL6) Biomarker Activity (AID 2284228); settings: primary human B cells with PBMC
# Procedure, shortened: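 Chemical added to human B cell/PBMC co-culture → 24 h → supernatant IL-6 by Luminex xMAP → fit vs DMSO baseline, upward direction.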
# [10] = read-out: Interleukin 17A (IL17A), IL17A (gene 3605); test: BSK_BT_xIL17A: BioMAP Diversity Plus: BT Assay for Interleukin 17A (IL17A) Biomarker Activity (AID 2284229); settings: primary human B cells with PBMC
# Procedure, shortened: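 Chemicals were added to a human B cell and PBMC co-culture. After 24 h, secreted IL-17A was measured with Luminex xMAP. Curves were fitted in the positive direction, with DMSO wells as baseline.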
# [11] = read-out: Tumor necrosis factor (Homo sapiens) (UniProt P01375); test: BSK_BT_xTNFa: BioMAP Diversity Plus: BT Assay for Tumor necrosis factor alpha (TNF-alpha) Biomarker Activity (AID 2284230); settings: primary human B cells with PBMC
# Procedure, shortened: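 Compounds were added to a B cell plus PBMC co-culture, and after 24 h secreted TNF-alpha was quantified with Luminex xMAP technology, with responses fitted upward from the DMSO control.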
# [12] = read-out: Vascular cell adhesion molecule 1 (VCAM1), VCAM1 (gene 7412); test: BSK_MyoF_VCAM1: BioMAP Diversity Plus: MyoF Assay for Vascular cell adhesion molecule 1 (VCAM1) Biomarker Activity (AID 2284231); settings: primary human lung fibroblasts
# Procedure, shortened: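 Steps: fibroblasts from human lung exposed to compound; biomarker quantified by ELISA at 24 h; values analysed for upward change over the DMSO baseline.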
# [13] = read-out: Collagen I, COL1A1 (gene 1277); test: BSK_MyoF_CollagenI: BioMAP Diversity Plus: MyoF Assay for Collagen I Biomarker Activity (AID 2284238); settings: primary human lung fibroblasts
# Procedure, shortened: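 Multiplexed primary human lung fibroblast system; Collagen I measured by ELISA at 24 h post-dose. Increases are referenced to DMSO.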
# [14] = read-out: Collagen III, COL3A1 (gene 1281); test: BSK_MyoF_CollagenIII: BioMAP Diversity Plus: MyoF Assay for Collagen III Biomarker Activity (AID 2284239); settings: primary human lung fibroblasts
# Procedure, shortened: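 Compounds are added to primary human lung fibroblasts and left for 24 hours. Collagen III is then quantified by ELISA. Analysis takes DMSO as baseline and fits increases in signal.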
# [15] = read-out: Interleukin 17F (IL17F), IL17F (gene 112744); test: BSK_BT_xIL17F: BioMAP Diversity Plus: BT Assay for Interleukin 17F (IL17F) Biomarker Activity (AID 2284243); settings: primary human B cells with PBMC
# Procedure, shortened: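 Measures secreted IL-17F from a human B cell plus PBMC co-culture at 24 h post-dose by Luminex xMAP, with DMSO defining baseline activity.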
# [16] = read-out: Actin alpha 1 (ACTA1), ACTA1 (gene 58); test: BSK_MyoF_ACTA1: BioMAP Diversity Plus: MyoF Assay for Actin alpha 1 (ACTA1) Biomarker Activity (AID 2284244); settings: primary human lung fibroblasts
# Procedure, shortened: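 alpha-SMA levels read by ELISA against DMSO baseline, 24 h post-dose, in primary human lung fibroblasts. Parallel cultures stained with 0.1% SRB after 10% TCA fixation (560 nm) to flag overt cytotoxicity.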
# [17] = read-out: Interleukin 2 (IL2), IL2 (gene 3558); test: BSK_BT_xIL2: BioMAP Diversity Plus: BT Assay for Interleukin 2 (IL2) Biomarker Activity (AID 2284245); settings: primary human B cells with PBMC
# Procedure, shortened: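 Secreted IL-2 was read by Luminex xMAP from B cells co-cultured with PBMC (human primary) 24 h post-dosing; activity was analysed as gain of signal relative to DMSO vehicle.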
# [18] = read-out: Basic fibroblast growth factor (bFGF), FGF2 (gene 2247); test: BSK_MyoF_bFGF: BioMAP Diversity Plus: MyoF Assay for Basic fibroblast growth factor (bFGF) Biomarker Activity (AID 2284246); settings: primary human lung fibroblasts
# Procedure, shortened: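 bFGF was measured by ELISA in primary human lung fibroblasts 24 h after chemical addition. Signal was analysed as positive-direction change relative to DMSO baseline.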
# [19] = read-out: Plasminogen activator inhibitor-1 (PAI1), SERPINE1 (gene 5054); test: BSK_MyoF_PAI1: BioMAP Diversity Plus: MyoF Assay for Plasminogen activator inhibitor-1 (PAI1) Biomarker Activity (AID 2284256); settings: primary human lung fibroblasts;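 note: PAI-1 protein level measured by ELISA in fibroblast cultures; PAI-1 read 24 h after compound addition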
# Procedure, shortened: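 Activity reflects increased PAI-1, determined by ELISA and compared with DMSO, in human lung fibroblasts treated for 24 h.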
# Tumor necrosis factor (Homo sapiens), sequence (P01375 whole entry, looked up): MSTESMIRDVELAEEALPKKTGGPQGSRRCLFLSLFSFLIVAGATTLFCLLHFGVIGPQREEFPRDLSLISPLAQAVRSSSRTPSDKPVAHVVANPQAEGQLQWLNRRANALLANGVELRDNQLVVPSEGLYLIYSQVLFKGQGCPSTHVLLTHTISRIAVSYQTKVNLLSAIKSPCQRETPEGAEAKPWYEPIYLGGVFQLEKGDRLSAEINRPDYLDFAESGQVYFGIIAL
compound,measurement,setting,value
CN(C)Cc1cc(C(C)(C)C)c(O)c(C(C)(C)C)c1,outcome,[1],inactive
same,outcome,[2],inactive
same,outcome,"CD40, CD40 (gene 958)",inactive
Oc1ccc(Cl)cc1C1CCCC1,AC50,[3],4.12 µM (active)
CCCC(=O)OC/C=C(\C)CCC=C(C)C,outcome,[3],inactive
CC(C)CC(=O)O,outcome,[3],inactive
CCCCCCC1CCC(=O)O1 (stereo unspecified),outcome,[3],inactive
CN(C)c1ccc(C(c2ccccc2)c2ccc(N(C)C)cc2)cc1,AC50,[1],2.81 µM (active)
same,AC50,[4],13 µM (active)
same,outcome,[5],inactive
same,outcome,[6],inactive
same,AC50,"CD40, CD40 (gene 958)",20 µM (active)
same,AC50,[7],33.7 µM (active)
same,AC50,[8],11.8 µM (active)
same,AC50,[9],14.6 µM (active)
same,AC50,[10],20 µM (active)
same,AC50,[11],33.1 µM (active)
same,outcome,[12],inactive
same,outcome,[13],inactive
same,outcome,[14],inactive
same,AC50,[15],29 µM (active)
same,AC50,[16],32.7 µM (active)
same,AC50,[17],34.3 µM (active)
same,outcome,[18],inactive
same,outcome,[19],inactive
COC(OC)C(C)c1ccccc1 (stereo unspecified),outcome,[3],inactive
CN1CCCC1,outcome,[3],inactive
Cc1cc(-n2nc3ccc(Cl)cc3n2)c(O)c(C(C)(C)C)c1,outcome,[1],inactive
same,outcome,[4],inactive
same,outcome,[5],inactive
same,outcome,[2],inactive
same,outcome,[6],inactive
same,outcome,"CD40, CD40 (gene 958)",inactive
same,outcome,[7],inactive
same,outcome,[8],inactive
same,outcome,[9],inactive
same,outcome,[10],inactive
same,outcome,[11],inactive
same,outcome,[12],inactive
same,outcome,[13],inactive
same,outcome,[14],inactive
same,outcome,[15],inactive
same,outcome,[16],inactive
same,outcome,[17],inactive
same,outcome,[18],inactive
same,outcome,[19],inactive
CC[N+](CC)(CC(=O)Nc1c(C)cccc1C)Cc1ccccc1,AC50,[4],39.8 µM (active)
same,outcome,[5],inactive
same,outcome,[2],inactive
same,outcome,[6],inactive
same,outcome,"CD40, CD40 (gene 958)",inactive
same,outcome,[7],inactive
same,outcome,[8],inactive
same,outcome,[9],inactive
same,outcome,[10],inactive
same,outcome,[11],inactive
same,outcome,[12],inactive
same,outcome,[13],inactive
same,outcome,[14],inactive
same,outcome,[15],inactive
same,outcome,[16],inactive
same,outcome,[17],inactive
same,outcome,[18],inactive
same,outcome,[19],inactive
O=[N+]([O-])c1ccc2nc[nH]c2c1,outcome,[3],inactive
O=C(C(=O)c1ccccc1)c1ccccc1,outcome,[1],inactive
same,outcome,[4],inactive
same,outcome,[5],inactive
same,outcome,[2],inactive
same,outcome,[6],inactive
same,outcome,"CD40, CD40 (gene 958)",inactive
same,outcome,[7],inactive
same,outcome,[8],inactive
same,outcome,[9],inactive
same,outcome,[10],inactive
same,outcome,[11],inactive
same,outcome,[12],inactive
same,outcome,[13],inactive
same,outcome,[14],inactive
same,outcome,[15],inactive
same,outcome,[16],inactive
same,outcome,[17],inactive
same,outcome,[18],inactive
same,outcome,[19],inactive
CC[N+](CC)(CC(=O)Nc1c(C)cccc1C)Cc1ccccc1 (tested in a mixture with another compound),outcome,[1],inactive
same,outcome,[2],inactive
same,outcome,"CD40, CD40 (gene 958)",inactive
CCCCCCC(O)CCCCCCCCCCC(=O)OC (stereo unspecified),outcome,[1],inactive
same,outcome,[4],inactive
same,outcome,[5],inactive
same,outcome,[2],inactive
same,outcome,[6],inactive
same,outcome,"CD40, CD40 (gene 958)",inactive
same,outcome,[7],inactive
same,outcome,[8],inactive
same,outcome,[9],inactive
same,outcome,[10],inactive
same,outcome,[11],inactive
same,outcome,[12],inactive
same,outcome,[13],inactive
same,outcome,[14],inactive
same,outcome,[15],inactive
same,outcome,[16],inactive
same,outcome,[17],inactive
same,outcome,[18],inactive
same,outcome,[19],inactive
CCC(C)NC(N)=O (stereo unspecified),outcome,[3],inactive
CCCCCCCCCC/C=C/C1CC(=O)OC1=O (stereo unspecified),outcome,[1],inactive
same,outcome,[4],inactive
same,outcome,[5],inactive
same,outcome,[2],inactive
same,outcome,[6],inactive
same,outcome,"CD40, CD40 (gene 958)",inactive
same,outcome,[7],inactive
same,outcome,[8],inactive
same,outcome,[9],inactive
same,outcome,[10],inactive
same,outcome,[11],inactive
same,outcome,[12],inactive
same,outcome,[13],inactive
same,outcome,[14],inactive
same,outcome,[15],inactive
same,outcome,[16],inactive
same,outcome,[17],inactive
same,outcome,[18],inactive
same,outcome,[19],inactive
